Results reported in PubChem BioAssay (NCATS).
Active and inactive are the calls of the source. Calls follow the shape of the full dose curve.

Assay: Cell Proliferation Assay Versus the ED40515 IL2 Independent ATL cell lines (AID 1053194)
Details: ED40515 IL2-independent ATL cells
Source text: Adult T-cell leukemia (ATL) develops in individuals infected with human T-cell lymphotropic virus-1 (HTLV-1). Clinically, ATL is subclassified into four subtypes: smoldering, chronic, lymphomatous, and acute. Two autocrine loops (IL-2/IL-2Ralpha and IL-15/IL-15Ralpha) and one paracrine stimulation loop that involves IL-9 expression by ATL cells and IL-9Ralpha expression on monocytes are required to maintain viability and proliferation in the smoldering and chronic forms of the disease. These assays examined the differential response profiles for the MIPE library of approved and investigational drugs versus an IL2 dependent and independent matched ATL cell line, with the current submission examining the differential response profiles for drugs on an IL2 independent matched ATL cell line
Plate log growing ED40515 -IL2 cells: 1000cells/ well in 5uL phenol red free RPMI +5% FBS +1x p/s, Glutamine using 1536 well white griener tissue culture plates and multidrop cassette acoustic dispensing Columns 1 and 3 DMSO Columns 2 and 4, 9.2 uM Bortezomib Incubate 48 hours for celltiter glo 37C with 5%CO2 and 95% humidity with low evaporation lids Dispense 3 uL per well of cell titer glo with multidrop Incubate for 15 minutes at RT Read on VL/2 using Luminesence Wheel (Filter A)

SMILES | Potency
CC(O)(CS(=O)(=O)c1ccc(F)cc1)C(=O)Nc1ccc(C#N)c(C(F)(F)F)c1 (stereo not drawn) | 18.7 µM (active)
Cc1sc2c(c1C)C(c1ccc(Cl)cc1)=N[C@@H](CC(=O)OC(C)(C)C)c1nnc(C)n1-2 | 0.0833 µM (active)
Cn1c(CCCC(=O)O)nc2cc(N(CCCl)CCCl)ccc21 | 18.7 µM (active)
Cn1cc(C2=C(c3cn(C4CCN(Cc5ccccn5)CC4)c4ccccc34)C(=O)NC2=O)c2ccccc21 | 13.2 µM (active)
Cc1cc(SCc2sc(-c3ccc(C(F)(F)F)c(F)c3)nc2C)ccc1OCC(=O)O | 26.4 µM (active)
CNC(=O)N1N=C(c2ccc(N)cc2)c2cc3c(cc2CC1C)OCO3 (stereo not drawn) | 2.96 µM (active)
O=C(O)C(=O)c1cn(Cc2ccccc2)c2ccc(-c3ccc(OC(F)(F)F)cc3)cc12 | 20.9 µM (active)
C[C@]12CCC(=O)C(O)=C1CC[C@@H]1[C@@H]2CC[C@]2(C)C(=O)CC[C@@H]12 | 26.4 µM (active)
COC1(CS(=O)c2ccccc2)CCN(CCc2c[nH]c3ccc(F)cc23)CC1 (stereo not drawn) | 23.5 µM (active)
COC[C@H]1OC(=O)c2coc3c2[C@@]1(C)C1=C(C3=O)C2CCC(=O)[C@@]2(C)C[C@H]1OC(C)=O (stereo partly drawn) | 14.8 µM (active)
CO[C@@H](C(=O)N1Cc2[nH]nc(NC(=O)c3ccc(N4CCN(C)CC4)cc3)c2C1)c1ccccc1 | 7.43 µM (active)
CN(C)CCN(C)CCc1ccc(Cl)c(Cl)c1 | 16.6 µM (active)
CS(=O)c1ccc(-c2nc(-c3ccc(F)cc3)c(-c3ccncc3)[nH]2)cc1 (stereo not drawn) | 29.6 µM (active)
